Source: PubChem BioAssay (NCATS)
Values joined by “and” are separate entries in the source; they are usually repeats but may differ in a detail not shown here. Identical values can stand only once. Inconclusive results are not listed. Values without a mark were called inactive. Active and inactive are the calls of the source. The call rests on the fitted dose curve; in most records, active means well fitted inhibition curve with a large enough effect; inconclusive means small, poorly fitted or top-dose-only effect; inactive means no such curve, though single readings can be large or run the other way.

Experiment: Confirmatory qHTS for small molecule stabilizers of the endoplasmic reticulum resident proteome: Secreted ER Calcium Modulated Protein (SERCaMP) assay (AID 1508628); further: nearly all actives have a fitted effect of over 40% in size
Settings: SERCaMP secreted luciferase ER calcium/proteostasis reporter; series mostly up to 76.3 µM; activity change, negative = decrease: at the top concentration
Source text: Assay Provider: Brandon K. Harvey Ph.D.
National Institute on Drug Abuse, National Institutes of Health, Baltimore, MD
Endoplasmic reticulum (ER) dysregulation is associated with human pathologies including neurodegenerative, cardiovascular, muscular, and diabetic conditions. Maintenance of ER calcium is critical for functions of the ER and its depletion can lead to loss of ER resident proteins, in a process termed exodosis. Therapeutic compounds capable of attenuating the redistribution of ER proteins under pathological conditions may slow or stop disease progression. To identify such compounds, we performed a quantitative high-throughput screen (qHTS) using the SERCaMP assay, which monitors secretion of ER resident proteins triggered by calcium depletion.
SERCaMP was initially developed as a reporter of ER calcium homeostasis using a Gaussia luciferase with a modified signal peptide and carboxy-terminus (GLuc-SERCaMP), modifications that confer secretion of the reporter in response to ER calcium depletion (Henderson et al., 2014). The assay was used to screen 9,501 compounds, including a collection of drugs approved by the FDA (US), EMA (EU), NHI (Japan), and HC (Canada) regulatory agencies (Huang et al., 2011). Since the SERCaMP reporter reflects the exodosis phenomenon (Trychta et al., 2018a), compounds identified in the screen have the potential to prevent exodosis by different mechanisms such as stabilizing ER calcium or augmenting ERS retrieval.
1. Henderson, M.J., Wires, E.S., Trychta, K.A., Richie, C.T., and Harvey, B.K. (2014). SERCaMP: a carboxy-terminal protein modification that enables monitoring of ER calcium homeostasis. Mol Biol Cell 25, 2828-2839.
2. Huang, R., Southall, N., Wang, Y., Yasgar, A., Shinn, P., Jadhav, A., Nguyen, D.T., and Austin, C.P. (2011). The NCGC pharmaceutical collection: a comprehensive resource of clinically approved drugs enabling repurposing and chemical genomics. Sci Transl Med 3, 80ps16.
3. Trychta, K.A., Back, S., Henderson, M.J., and Harvey, B.K. (2018a). KDEL Receptors Are Differentially Regulated to Maintain the ER Proteome under Calcium Deficiency. Cell Rep 25, 1829-1840 e1826.
SEQUENCE No. (1, 2, 3, etc.); […] (e.g., Cells, Incubation, Reagent, etc.); VALUE and DESCRIPTION.
1; Reagent; 5 uL; 1000 SH-SY5Y cells per wells
3; Compound; 23 nL; Control inhibitor / compound library
5; Reagent; 100 nM; Thapsigargin
7; Reagent; 1 uL; 0.5x coelenterazine
8; Detection; Luminescence; ViewLux imaging system
NOTES (numbers refer to sequence above)
1; SH-SY5Y human neuroblastoma cells stably expressing GLuc-SERCaMP (SH-SY5Y-GLuc-ASARTDL) cells were seeded in 1,536 well white tissue culture treated plates (Corning, Cat# 7464) in DMEM-high glucose-sodium pyruvate (ThermoFisher Scientific, Cat #10569) supplemented with 10% bovine growth serum (Hyclone), 10 U/ml penicillin (Gibco), 10 ug/ml streptomycin (Gibco), and 20 mM HEPES.
2; Assay plates were incubated for 5 hour at 37C in a humidified incubator containing 5% CO2.
3; qHTS libraries (23 nl, final concentrations of 1.53 uM, 7.67 uM, 38.3 uM) or controls (neutral control: DMSO, positive control: dantrolene) were added using a Kalypsis pin-tool Robotic System equipped with 1536 pinheads.
4; Cells were then incubated for 16 hours at 37C, 5% CO2.
5; Thapsigargin was added at 100 nM to deplete ER calcium stores.
6; Cells were incubated for 4 hour (37 °C, 5% CO2)
7; Gaussia luciferase in the medium was measured by adding 1 ul of 0.5x coelenterazine (final concentration 0.07x) prepared in Gaussia Luciferase Glow Assay Buffer (Pierce), without addition of the Cell Lysis Buffer Reagent.
8; Luminescence was measured using a ViewLux […] CCD imaging system (Perkin Elmer) equipped with clear filters. […] The same controls were also used for the calculation of the Z' factor, a measure of assay quality control, as previously described (Zhang et al., 1999). […]
On the % scale 0 is the no-effect control and ±100 the full control effect; potency means the concentration at half of the fitted maximal effect.

Question: Which Potency does the source give for `NC(=Nc1ccccc1)Nc1ccccc1` here?
Answer: The Potency was 3.55 µM (active) and 5.62 µM (active) and 355 nM (active).

Question: For `CCN(CC)CCCN(c1ccccc1)C1Cc2ccccc2C1`, which Potency is on record?
Answer: The Potency was 39.8 µM (active).

Question: With `c1cc(CN2CCCCC2)cc(OCCCNc2nc3ccccc3s2)c1` as the compound, how does the Potency read?
Answer: Its Potency is 12.6 µM (active).

Question: Which Potency does the source give for `CCc1cccc(N(C)C(N)=Nc2cccc3ccccc23)c1` here?
Answer: The Potency was 15.8 µM (active).

Question: For `CCC(=O)c1ccc2c(c1)N(CCCN(C)C)c1ccccc1S2`, which “activity change, negative = decrease” value is on record?
Answer: Its value is 227%.

Question: Which Potency does the source give for `COC(=O)[C@@H](N)Cc1ccc(O)c(O)c1` here?
Answer: Its Potency is 35.5 µM (active).

Question: For `COC(=O)[C@H]1[C@H]2C[C@@H]3c4[nH]c5cc(OC)ccc5c4CCN3C[C@H]2C[C@@H](OC(=O)c2cc(OC)c(OC)c(OC)c2)[C@@H]1OC`, which Potency is on record?
Answer: Its Potency is 15.8 µM (active).

Question: With `OC(CCN1CCCCC1)(c1ccccc1)C1CCCCC1` (stereo not given) as the compound, how does the Potency read?
Answer: Its Potency is 35.5 µM (active).

Question: With `CN1C[C@H](C(=O)N[C@]2(C)O[C@@]3(O)[C@@H]4CCCN4C(=O)[C@H](Cc4ccccc4)N3C2=O)C[C@@H]2c3cccc4[nH]cc(c34)C[C@H]21` as the compound, how does the Potency read?
Answer: Its Potency is 25.1 µM (active).

Question: Which “activity change, negative = decrease” value does the source give for `O=C(O)CN(CCN(CC(=O)O)CC(=O)O)CCN(CC(=O)O)CC(=O)O` here?
Answer: Its value is 9.61% [at 38.8 µM].
